The text below walks through data of PubChem BioAssay (NCI).

The structures appear in SMILES notation. The panel holds about 83,000 compounds, 20% with a hit somewhere; the sample as a whole holds those more often.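 Assay: single dose, 48 h. Readout: percent growth (0 = no net growth; negative = cell death). Active: <10.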 Unmarked numbers belong to inactive results. Calls of active or inactive are those of the source.

The test system of the first assay is K-562 leukemia. Kind of assay: NCI-60 one-dose screen, 48 h (100 = growth as untreated, 0 = no growth, -100 = all killed). Particulars: 10 µM unless noted.
As for `CCCCCCNC(=O)Oc1ccc(/C(=C(\C)c2ccc(OC)cc2)c2ccc(OCCN(C)C)cc2)cc1`, the growth is 9.79% (active).

Turning to `Cc1cccc(NC(c2cc3cccc4ccc5cccc2c5c43)c2nnnn2C(C)(C)C)c1C` (stereo not given), the growth is 96.6%.

As for `CCOC(=O)c1c(NCC(=O)Nc2cccc([N+](=O)[O-])c2)sc2c1CCCC2`, the growth was 3.3% (active).

In the case of `O=c1oc2ccc(-c3ccc(F)cc3F)cc2c(=O)n1-c1ccc(F)c(F)c1`, the growth was 10.8%.

For `Brc1cccc(/C=N/Nc2nc(N/N=C/c3cccc(Br)c3)nc(N3CCOCC3)n2)c1`, the growth is 14.5%.

With `N#C/C(=C\c1ccc2ccccc2c1)C(=O)Nc1sc2c(c1C#N)CCC2`, the growth was 96.2%.

In a further assay the test system is MALME-3M melanoma. The description is as above. As to conditions: 10 µM unless noted.
For `COc1cc(C2=NN(C(C)=O)C(c3ccc(N4CCOCC4)cc3)C2)cc(OC)c1OC` (stereo not given), the growth is 94.4%.

Consider `COc1ccc([C@H]2c3[nH]c4ccccc4c3C[C@@H]3C(=O)N(C4CCN(Cc5ccccc5)CC4)CC(=O)N23)c(OC)c1`, for which the growth is 97.1%.

Turning to `COc1ccc([C@H]2[C@H](O)C(=O)N2c2cc(OC)c(OC)c(OC)c2)cc1Cl`, the growth is 65.9%.

As for `COc1ccc(/C=C/C(=O)c2nnn(-c3ccc(C(=O)O)cc3)c2C)cc1OC`, the growth was 95.8%.

In the case of `O=[N+]([O-])c1ccc(-c2nnc(SCc3ccc(O)c4ncccc34)n2-c2ccccc2)cc1`, the growth was 19.6%.

`O=C(NCCCNc1cc(-c2cn(-c3ccccc3)nc2-c2cccc(O)c2)ccn1)Nc1cccc(C(F)(F)F)c1`: the growth was 17.7%.

Consider `CC(C)C(=O)Nc1ccc(-c2nc(-c3cccc(O)c3)c(-c3ccnc(Br)c3)[nH]2)cc1`, for which the growth is 40.8%.

For the compound `Cc1cc(F)cc(NS(=O)(=O)c2ccc(-c3cnc(C4CC4)o3)cc2)c1`, the growth was 59.2%.

With `CCOC(=O)c1c(NCC(=O)Nc2cccc(Cl)c2)sc2c1CCCC2`, the growth is 82.8%.

On to `O=S(=O)(Nc1cc(Cl)cc(Cl)c1)c1ccc(-c2cnc(C3CC3)o2)cc1`, for which the growth was 60.4%.

Turning to `COc1cc2c3c(n(CCCNC4CCC4)c(=O)c2cc1OC)-c1cc2c(cc1C3=O)OCO2`, the growth is -46.2% (active).

As to `CCOC(=O)Nc1cccc(-n2cnc3cc(-c4ccc(O)cc4)ccc32)c1`, the growth is 77.7%.

On to `CC(=O)NC(C)(C)C(=O)N[C@@H](C)C(=O)NC(C)(C)C(=O)N[C@@H](C)C(=O)NC(C)(C)C(=O)N[C@@H](C)C(=O)N[C@@H](CCC(N)=O)C(=O)NC(C)(C)C(=O)N[C@H](C(=O)NC(C)(C)C(=O)NCC(=O)N[C@@H](CC(C)C)C(=O)NC(C)(C)C(=O)N1CCC[C@H]1C(=O)N[C@H](C(=O)NC(C)(C)C(=O)NC(C)(C)C(=O)N[C@@H](CCC(N)=O)C(=O)N[C@@H](CCC(N)=O)C(=O)N[C@H](CO)CC1CCCCC1)C(C)C)C(C)C`, for which the growth is -41.4% [5 µM] (active).

In the case of `Cc1nn(-c2ccc(Cl)cc2)c(C)c1N=Nc1ccc2oc(=O)ccc2c1`, the growth was 89.5%.

`O=C(NCCNc1cc(-c2cn(-c3ccccc3)nc2-c2cccc(O)c2)ccn1)Nc1ccc(Cl)c(C(F)(F)F)c1`: the growth is 83%.

As to `CN(c1ccc(Br)cc1)S(=O)(=O)c1ccc(-c2cnc(C3CC3)o2)cc1`, the growth was 63.8%.

In the case of `CC(C)C[C@H]1C(=O)O[C@H](C(C)C)C(=O)N(C)[C@@H](C(C)C)C(=O)O[C@H](C(C)C)C(=O)N(C)[C@@H](C(C)C)C(=O)O[C@H](C(C)C)C(=O)N1C`, the growth is 18%.

As for `CCCC(=O)NC(c1cccnc1)c1cc(Cl)c2cccnc2c1O` (stereo not given), the growth is 79.6%.

In the case of `Nc1nc(-c2cccc([N+](=O)[O-])c2)c(N=Nc2ccccc2[N+](=O)[O-])s1`, the growth is 53.9%.

With `C/C(=N\NC(=O)CSc1nc2sc3c(c2c(=O)n1-c1ccccc1)CCC(C)C3)c1ccc(Cl)cc1` (stereo not given), the growth is 29.1%.

Consider `C#C[C@]1(O)CC[C@H]2[C@@H]3CC=C4c5sc(Nc6nc(C)cc(OC)n6)nc5CC[C@]4(C)[C@H]3CC[C@@]21C`, for which the growth is 24%.

As for `CN1CCN(c2ccc(NC(=O)Nc3ccc4c(ccn4-c4cccc(C(N)=O)n4)c3)cc2C(F)(F)F)CC1`, the growth was 16%.

As to `COc1ccc(NS(=O)(=O)c2ccc(-c3cnc(C4CC4)o3)cc2)cc1Cl`, the growth was 50%.

As to `CC1OC(O[C@@H]2C(O)C(CO)OC(O[C@H]3COC(O[C@H]4CC[C@]5(C)[C@H]6CC[C@]78OC[C@@]9(CC[C@](C)(C=O)C[C@H]97)[C@H](O)C[C@@]8(C)[C@]6(C)CC[C@H]5C4(C)C)[C@@H](OC4OC(CO)[C@@H](O)[C@@H](O)[C@@H]4O)[C@@H]3O)[C@H]2OC2OC[C@@H](O)[C@@H](O)[C@@H]2O)[C@@H](O)[C@@H](O)[C@H]1O` (stereo not given in full), the growth was -69.7% (active).

For the compound `COc1ccc(-c2ccc3c4c(cccc24)C(=O)N(N2C(=O)c4cccc5cccc(c45)C2=O)C3=O)cc1`, the growth is 93.1%.

On to `N#Cc1c(NC(=O)c2ccc(F)c(Cl)c2)sc2c1CCC(=O)C2`, for which the growth was -78.7% (active).

As for `Nc1ccc(-c2nnc(SCc3ccc(O)c4ncccc34)o2)cc1`, the growth is -2.77% (active).

Regarding `IP(CCCCCCCCCCSc1n(Cc2ccc3ccccc3c2)c(-c2ccccc2)c(-c2ccccc2)[n+]1Cc1ccc2ccccc2c1)(c1ccccc1)(c1ccccc1)c1ccccc1`, the growth was -70.5% (active).

For the compound `Cc1cc(Cl)cc(NS(=O)(=O)c2ccc(-c3cnc(C4CC4)o3)cc2)c1`, the growth was 65.4%.

With `COc1cc(/C=N/n2cnc3oc(-c4ccccc4)cc3c2=N)cc(CN2CCCCC2)c1O`, the growth is -81% (active).

On to `CCOC(=O)c1c(NC(=O)c2ccc(C(C)(C)C)cc2)sc2cc(OCCN3CCCCC3)ccc12`, for which the growth is 97%.

Take `NS(=O)(=O)Oc1ccc2nc(Nc3ccc(F)c(F)c3)ccc2c1`: the growth is 102%.

On to `CC(=O)c1sc(Nc2cccc(Nc3nc(C)c(C)s3)c2)nc1C`, for which the growth was 69.8%.

For the compound `CCCCCCNC(=O)Oc1ccc(/C(=C(\C)c2ccc(OC)cc2)c2ccc(OCCN(C)C)cc2)cc1`, the growth is 1.42% (active).

Consider `Cc1cccc(NC(c2cc3cccc4ccc5cccc2c5c43)c2nnnn2C(C)(C)C)c1C` (stereo not given), for which the growth is 92.9%.

Take `CCOC(=O)c1c(NCC(=O)Nc2cccc([N+](=O)[O-])c2)sc2c1CCCC2`: the growth is -63.9% (active).

On to `O=c1oc2ccc(-c3ccc(F)cc3F)cc2c(=O)n1-c1ccc(F)c(F)c1`, for which the growth was -14.6% (active).

With `Brc1cccc(/C=N/Nc2nc(N/N=C/c3cccc(Br)c3)nc(N3CCOCC3)n2)c1`, the growth was -54% (active).

Consider `N#C/C(=C\c1ccc2ccccc2c1)C(=O)Nc1sc2c(c1C#N)CCC2`, for which the growth was 116%.
